Screening results as filed in PubChem BioAssay.
Shown are actives, neighbours in structure and some others; about 7.4% of the full set was active somewhere.
SMN2 splice up: qHTS Assay for Enhancers of SMN2 Splice Variant Expression | HEK293 SMN2-luciferase splicing reporter, luminescence, 30-36 h | Potency, µM (series often up to 46.1 µM), without a hit: at the top dose activity change, positive = activation, actives largely listed as activators | 210,000 tested, 2.8% active; note: % of control where 0% means no effect; nearly all actives have a fitted effect of over 55% in size
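qHTS luciferase splicing reporter: luminescence rises when SMN2 exon 7 is included in transfected HEK293 cells. Compound exposure lasted 30-36 h at 37C, with 4.5 mM final sodium butyrate as control, followed by a ONE-Glo read.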
ELG1 genotoxic: qHTS screen for small molecules that induce genotoxicity in human embryonic kidney (HEK293T) cells expressing luciferase-tagged ELG1 | Potency, µM (titrated, usually from 46 µM), without a hit: at the highest dose activity change, positive = activation, usual class: activators | 330,000 tested, 1.3% active | AID 504466, 2011 | HEK293T ELG1-luciferase reporter, luminescence, 16 h; note: % of control where 0% means no effect; nearly all actives have a fitted effect of over 60% in size
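Genotoxic stress is detected as increased luminescence from luciferase-tagged ELG1 in HEK293T cells, measured with ONE-Glo after a 16 hr treatment at 37 °C.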
FLuc modulator: qHTS profiling assay for firefly luciferase inhibitor/activator using purifed enzyme and Km concentrations of substrates (counterscreen for miR-21 project) | Luciferin 4-monooxygenase (Photinus pyralis), P08659 | purified FLuc, Km substrates, luminescence inhibition | Potency, µM (doses to about 57.5 µM), for inactives: at the highest dose activity change, negative = inhibition, most hits filed as inhibitors | 360,000 tested, 6.9% active | AID 588342, 2011;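 note: plate controls were vehicle for no effect and reference inhibitor for full effect; nearly all actives have a fitted effect of over 55% in size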
Target sequence (P08659 whole entry, looked up): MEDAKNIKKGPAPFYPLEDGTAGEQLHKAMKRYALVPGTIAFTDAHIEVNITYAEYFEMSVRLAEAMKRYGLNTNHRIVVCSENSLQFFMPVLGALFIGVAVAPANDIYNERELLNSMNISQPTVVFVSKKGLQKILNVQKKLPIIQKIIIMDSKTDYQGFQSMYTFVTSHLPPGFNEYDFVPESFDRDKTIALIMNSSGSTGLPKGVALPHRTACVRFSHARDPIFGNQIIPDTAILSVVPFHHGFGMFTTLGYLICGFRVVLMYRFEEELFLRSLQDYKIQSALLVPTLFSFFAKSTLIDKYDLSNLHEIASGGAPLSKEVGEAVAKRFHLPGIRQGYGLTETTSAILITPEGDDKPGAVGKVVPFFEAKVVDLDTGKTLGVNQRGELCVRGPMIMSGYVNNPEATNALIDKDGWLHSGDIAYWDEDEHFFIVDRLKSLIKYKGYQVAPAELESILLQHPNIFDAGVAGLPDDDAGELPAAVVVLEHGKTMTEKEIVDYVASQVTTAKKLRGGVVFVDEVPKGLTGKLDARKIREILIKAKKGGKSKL
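Purified P. pyralis luciferase (10nM final) with 10uM D-luciferin and 10uM ATP (Km levels) in 50mM Tris acetate pH 7.5, 10mM Mg acetate, 0.01% Tween-20, 0.05% BSA; qHTS 6-point titration, ~60 µM downward; luminescence read.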
Rab9 prom act: qHTS Assay for Rab9 Promoter Activators. Huh7 Rab9 promoter-luciferase reporter, luminescence, 24 h. Potency, µM (top dose mostly 9.22 µM), for the others: top-dose activation, negative = inhibition, actives largely listed as activators. 320,000 tested, 2.8% active. AID 485297, 2010; note: % of control where 0% means no effect; nearly all actives have a fitted effect of over 60% in size
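Stable Rab9-luc Huh7, 1500 cells/well, 2 h settle; cmpd in DMSO, 24 h, 37 °C/5% CO2; luciferase reagent 10 min RT; luminescence.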
NPC1 prom act: qHTS Assay for NPC1 Promoter Activators | Huh7 NPC1 promoter luciferase reporter, 24 h | Potency, µM (doses to about 9.22 µM), inactives show top-dose activation, hits mostly activators | 320,000 tested, 2.4% active | AID 485313, 2010; note: % of control where 0% means no effect; nearly all actives have a fitted effect of over 60% in size
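Luciferase expression driven by the NPC1 promoter was measured in stably transfected Huh7 cells after a 24 h compound incubation, using a luciferase reagent and a luminescence read.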
Luc counter: Counterscreen for Luciferase (Kinase-Glo TM) Inhibition; Luciferin 4-monooxygenase (Photuris pensylvanica), Q27757; Kinase-Glo luciferase, ATP luminescence, 8 min; Potency, µM (titrated, usually from 38.3 µM), without a hit: at the highest dose activity change, negative = inhibition, most hits filed as inhibitors; 200,000 tested, 0.28% active; AID 1379, 2008; note: % is set by controls: 0 for no effect and ±100 for the full control effect; nearly all actives have a fitted effect of over 60% in size
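Luminescence was the read-out, taken after 8-minute incubation at ambient temperature. Luciferase turned over luciferin with 10 uM ATP in imidazole pH 7.2 buffer containing KCl, MgCl2, Tween 20 and BSA.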
The depositor's hits bear a star; ? = inconclusive; nt = no result given. Calls come from the whole dose curve; as a rule, active = well fitted curve in the direction sought with a large enough effect; inconclusive = small, poorly fitted or top-dose-only effect, or another doubt; inactive = no such curve, though single readings can be large; an effect the other way counts as inactive or inconclusive. Potency is the fitted concentration of half-maximal effect.

SMILES	SMN2 splice up	ELG1 genotoxic	FLuc modulator	Rab9 prom act	NPC1 prom act	Luc counter
COc1ccc([C@H]2CC(=O)C=C(c3ccc(Oc4ccccc4)cc3)C2)cc1OC	nt	1%	-1%	-12%	-5%	nt
CCc1nnc(NC(=O)c2ccc(S(C)(=O)=O)cc2)s1	nt	13%	21µM*	26%	?	nt
O=c1c(C=NCc2cccnc2)c(C(F)(F)F)[nH]n1-c1nc2ccccc2s1	nt	-6%	2%	1%	-2%	-6%
S=c1[nH]nc(-c2cc(-c3ccccc3)n[nH]2)n1/N=C/c1ccccc1	nt	1%	?	2%	-3%	nt
CSc1nc2c(cc1C#N)CCC2	nt	0%	-1%	-2%	1%	nt
O=c1cc(-c2ccc(F)cc2)nc(SCc2nc(-c3ccccc3Cl)no2)[nH]1	nt	nt	-14%	nt	nt	nt
CN(C)c1ccc(NS(=O)(=O)c2cc(Cl)ccc2Cl)cc1	-8%	5%	19µM*	0%	-2%	4%
CCN(CC)C(=O)c1ccc(Nc2nnc(-c3ccc(C)c(S(=O)(=O)NC)c3)c3ccccc23)cc1	-32%	nt	-17%	nt	nt	nt
COc1ccc(OC)c(NC(=O)Nc2cc(NC(=O)Nc3cc(OC)ccc3OC)c(C)nc2C)c1	14µM*	?	6%	-3%	-5%	0%
N#C/C(=C\c1ccc(O)cc1)C(=O)N1CCCC1	nt	4%	-12%	-1%	-3%	nt
Nc1ncc(Br)cc1N=Cc1ccccc1	13µM*	?	3.4µM*	3.5µM*	21%	-2%
CN(C)c1ccc(/C=N/NC(=O)c2ccco2)cc1	8.9µM*	4.1µM*	2.7µM*	0.56µM*	0.79µM*	?
COc1ccc(NC(=O)CN2C(=O)CCc3cc(S(=O)(=O)N4CCOCC4)ccc32)c(OC)c1	nt	nt	-5%	nt	nt	nt
COc1ccc(NC(=O)/C(C#N)=C\c2ccc(-c3cc(C(=O)O)ccc3C)o2)cc1	nt	-3%	19µM*	-5%	-3%	nt
CCOc1ccc(-c2ccc(SCC(=O)NC3CCCCC3)nn2)cc1	nt	?	0.38µM*	1.6µM*	2µM*	nt
CC1=Nc2ccc(C)cc2/C1=C/c1c(N)n2c(S(=O)(=O)C(C)C)nsc2nc1=O	20%	-3%	?	3%	1%	0%
Cc1ccc(CSc2nc3c(c(=O)[nH]2)C(c2cccc(F)c2F)CC(=O)N3)cc1 (centres undefined)	nt	nt	-5%	nt	nt	nt
COC(=O)c1cc(Nc2cc(C)nc3ncnn23)cc(C(=O)OC)c1	9%	2%	5%	-1%	-1%	-2%
Cc1ccc(/C=C(\C#N)C(=O)Nc2ccc(Br)cc2)o1	3.2µM*	nt	3%	nt	nt	nt
CCOc1ccc(-c2noc(CSc3nnc(Cc4ccccc4)n3-c3cccc(C)c3)n2)cc1	-63%	nt	-22%	nt	nt	nt
O=C(/C=C/c1ccc(F)cc1)Nc1ccc(S(=O)(=O)Nc2ncccn2)cc1	nt	3%	17µM*	1%	-1%	nt
COc1cc(C(=O)Nc2cccc(NC(=O)c3cccs3)c2)cc(OC)c1OC	nt	-3%	24µM*	-2%	-7%	nt
O=C(NC(=S)Nc1ccccn1)c1cccc([N+](=O)[O-])c1	nt	?	24µM*	1.6µM*	1.3µM*	nt
COc1ccc(-n2ncc(C(C)NS(=O)(=O)c3ccc(C)s3)c2C)cc1 (centres undefined)	nt	-4%	7%	7%	4%	nt
CCOc1ccc(NC(=O)CSc2oc(-c3ccco3)nc2S(=O)(=O)c2ccccc2)cc1	-8%	nt	6%	nt	nt	nt
SMILES	SMN2 splice up	ELG1 genotoxic	FLuc modulator	Rab9 prom act	NPC1 prom act	Luc counter
Cc1ccc(C(=O)/C=C/NCc2ccc(F)cc2)cc1	29%	10%	17µM*	5%	-3%	0%
COC(=O)c1c(NC(=O)c2ccccc2C(=O)O)sc2c1CCCC2	12%	nt	12µM*	nt	nt	nt
CCCCN(CC(=O)NC1CCCC1)C(=O)C(=O)Nc1ccc2c(c1)OCCO2	nt	1%	-1%	0%	?	nt
COCCNC(=O)c1cc2sc3ccccc3c2s1	14µM*	15µM*	11µM*	2.8µM*	?	-2%
Cc1ccc(S(=O)(=O)Nc2cccc(-c3ccc(N4CCCCCC4)nn3)c2)cc1	nt	?	5.4µM*	?	?	nt
CC(C)Oc1ccc(C2CC(=O)N(c3ccc(C(=O)O)cc3)C2=O)cc1 (centres undefined)	nt	0%	-7%	0%	-2%	-1%
CSc1ccccc1NC(=O)c1ccccc1N(Cc1ccccc1)S(C)(=O)=O	nt	-1%	1%	-7%	-3%	nt
CC(C)CC(=O)Nc1ccc(-c2nc3ccccc3c(=O)o2)cc1	8%	19%	1.7µM*	1%	3%	-8%
CC(C)Oc1cccc(NC(=O)C2CCN(S(=O)(=O)Cc3ccccc3)CC2)c1	nt	nt	-7%	nt	nt	nt
O=C(O)c1cc([N+](=O)[O-])c(N2CCCC2)c([N+](=O)[O-])c1	-1%	-1%	3%	0%	0%	1%
CCNC(=O)Cc1ccc(NC(=O)N2CCCCc3ccccc32)cc1	nt	nt	7%	nt	nt	nt
O=C(CSc1nnc(NC(=O)c2ccccc2Cl)s1)NC1CC1	nt	17%	12µM*	4.5µM*	?	nt
CCOC(=O)C1(Cc2ccccc2Cl)CCN(C(=O)CCn2ccnc2C)CC1	nt	5%	19µM*	?	22%	-1%
CCc1ccc2c(c1)c(=O)c(S(=O)(=O)c1ccc(F)cc1)cn2CC(=O)Nc1ccc(C)cc1C	-1%	nt	-2%	nt	nt	nt
CC(=O)c1ccc(NC(=O)c2noc3c2CCC3)cc1	?	-9%	12µM*	?	0.79µM*	-13%
Nn1c(SCc2ccccc2F)nnc1-c1cccnc1	nt	?	?	2.2µM*	?	nt
Cc1[nH]n(C(N)=S)c(=O)c1N=Nc1ccc2ccccc2c1	22µM*	18µM*	3µM*	4µM*	3.2µM*	1%
C[C@H](NS(=O)(=O)c1ccc(Cl)cc1)C(=O)OCC(=O)NC(=O)Nc1ccc2c(c1)OCCO2	?	?	17µM*	21%	19%	-4%
Cc1cccc(NS(=O)(=O)c2ccc3c(c2)OCCO3)c1	14µM*	-7%	4%	-1%	-1%	-3%
COc1ccccc1C(=O)Nc1ccc(OCC(=O)N2CCCCC2C)cc1 (centres undefined)	nt	1%	12µM*	0%	-5%	nt
